# Inconclusive results are not listed. Calls of active or inactive are those of the source. The calls were made as follows, unless noted: active = hit-call score of the fitted dose curve at least 0.9, where 1 is the maximum; inconclusive = response in the unintended direction; inactive = score below 0.9.
# Legend:
# [1] = molecular target: PGR (gene 5241) (UniProt P06401); experiment: TOX21_PR_BLA_Followup_Agonist_ratio: Tox21 HEK293 Progesterone Receptor (PR) Agonism Beta-lactamase Follow-Up Assay, Ratio (AID 2283933)
# Chain of PGR (gene 5241) (P06401 whole entry, looked up): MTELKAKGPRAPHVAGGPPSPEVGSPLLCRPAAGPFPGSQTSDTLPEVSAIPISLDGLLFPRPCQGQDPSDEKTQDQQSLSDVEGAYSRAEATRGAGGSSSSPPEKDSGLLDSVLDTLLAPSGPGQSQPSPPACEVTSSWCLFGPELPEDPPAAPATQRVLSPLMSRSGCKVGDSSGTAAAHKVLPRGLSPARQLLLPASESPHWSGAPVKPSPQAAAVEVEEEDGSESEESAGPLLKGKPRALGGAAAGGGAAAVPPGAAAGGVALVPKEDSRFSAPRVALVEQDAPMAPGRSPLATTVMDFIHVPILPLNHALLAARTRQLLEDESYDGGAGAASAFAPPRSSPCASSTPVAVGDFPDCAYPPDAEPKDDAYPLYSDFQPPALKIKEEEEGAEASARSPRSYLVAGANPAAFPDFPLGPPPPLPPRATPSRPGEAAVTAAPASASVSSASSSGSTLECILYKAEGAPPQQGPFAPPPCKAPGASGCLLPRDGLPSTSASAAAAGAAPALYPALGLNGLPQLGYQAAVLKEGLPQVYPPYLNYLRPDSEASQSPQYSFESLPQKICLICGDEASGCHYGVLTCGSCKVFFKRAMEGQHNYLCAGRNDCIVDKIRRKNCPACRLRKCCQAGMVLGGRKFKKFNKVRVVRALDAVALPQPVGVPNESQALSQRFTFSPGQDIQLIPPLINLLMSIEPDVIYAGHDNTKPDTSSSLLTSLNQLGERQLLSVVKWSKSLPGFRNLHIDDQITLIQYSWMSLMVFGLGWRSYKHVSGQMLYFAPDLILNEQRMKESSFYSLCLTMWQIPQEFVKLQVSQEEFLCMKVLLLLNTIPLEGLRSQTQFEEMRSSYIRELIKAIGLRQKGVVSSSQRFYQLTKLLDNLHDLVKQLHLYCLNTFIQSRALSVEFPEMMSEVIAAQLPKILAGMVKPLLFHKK
# Summary of the method: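 PR-UAS-bla HEK293T cells in medium with 2% charcoal-stripped FBS were dosed after 6 h plating and incubated 16 h at 37C. LiveBLAzer FRET substrate was added for 2 h at room temperature. Cleaved/uncleaved substrate ratio fitted against DMSO; CellTiter-Glo viability run in the same wells.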
# [2] = molecular target: PGR (gene 5241) (UniProt P06401); experiment: TOX21_PR_BLA_Followup_Antagonist_ratio: Tox21 HEK293 Progesterone Receptor (PR) Antagonism Beta-lactamase Follow-Up Assay, Ratio (AID 2283934)
# Summary of the method: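 PR-UAS-bla HEK293T cells, 3,000/well in 2% charcoal-stripped FBS, given compound plus 1nM R5020 agonist for 16 hr at 37C. Beta-lactamase FRET substrate 2 hours, ratio cleaved/uncleaved fluorescence; viability by CellTiter-Glo in same wells.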
# [3] = TOX21_PR_BLA_Followup_Agonist_viability: Viability Assessment in the Tox21 HEK293 Progesterone Receptor (PR) Agonism Beta-lactamase Follow-Up Assay (AID 2283935);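 also: signal loss means lower viability so actives are cytotoxic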
# Summary of the method: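 PR-UAS-bla HEK293T cells in 2% charcoal-stripped FBS medium, plated 6 hr before compound addition, exposed 16 hr at 37C. Viability read by CellTiter-Glo ATP luminescence after 30 min at room temperature, in the same wells as the beta-lactamase readout.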
# [4] = molecular target: PGR (gene 5241) (UniProt P06401); experiment: TOX21_PR_LUC_Followup_Agonist: Tox21 HEK293 Progesterone Receptor (PR) Agonism Luciferase Follow-Up Assay (AID 2283937; active = hit-call score of the fitted dose curve at least 0.9, where 1 is the maximum; inactive = score below 0.9)
# Summary of the method: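 HEK293-PR-A-luc cells, conditioned 5 days in 10% charcoal-stripped FBS medium, seeded 3,000/well for 5 h, then compound-treated 16 h at 37C. ONE-Glo luminescence read after 30 min at room temperature; gain of signal versus DMSO.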
# [5] = TOX21_PR_LUC_Followup_Antagonist_viability: Viability Assessment in the Tox21 HEK293 Progesterone Receptor (PR) Antagonism Luciferase Follow-Up Assay (AID 2283940)
# Summary of the method: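 HEK293-PR-A-luc cells kept in charcoal-stripped FBS medium were plated 5 h before compound addition, then exposed 16 h at 37C; viability read as cellular ATP by luciferase luminescence, loss of signal indicating cytotoxicity.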
# [6] = TOX21_PR_LUC_Followup_Agonist_viability: Viability Assessment in the Tox21 HEK293 Progesterone Receptor (PR) Agonism Luciferase Follow-Up Assay (AID 2283941);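 also: loss of signal means cytotoxicity so actives lower viability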
# Summary of the method: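 HEK293-PR-A-luc cells, kept in 10% charcoal-stripped FBS medium, were treated with compounds for 16 h at 37C. Viability read as cellular ATP by luciferase-coupled luminescence; loss of signal indicates cytotoxicity.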
# [7] = ATG_M_32_XSP2: Attagene TRANS-FACTORIAL Multi-Species (XSP2) HepG2 Assay for M19 Transcription Factor (Internal Marker) (AID 2283826)
# Summary of the method: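 HepG2 cells transiently transfected with GAL4-UAS reporter units; XSP2 panel included 3 nM 6-alpha-fluorotestosterone and 1.5 nM norgestrel for androgen receptor stimulation. Reporter mRNA read 24 h post-dosing by RT-PCR/capillary electrophoresis; fitted upward versus DMSO.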
# [8] = TOX21_p53_BLA_p5_viability: Viability Assessment in the Tox21 HCT-116 p53 Agonism Beta-lactamase Assay, Phase 5 (AID 2283600)
# Summary of the method: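 HCT-116 p53 beta-lactamase reporter cells, 4000/well, were exposed to compound (pin transfer, 217-fold dilution) for 16 hours at 37C. Cellular ATP was read by CellTiter-Glo luminescence after 30 min at room temperature.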
# [9] = molecular target: Cellular tumor antigen p53 (Homo sapiens) (UniProt P04637); experiment: TOX21_p53_BLA_p4_ratio: Tox21 HCT-116 p53 Agonism Beta-lactamase Assay, Ratio, Phase 4 (AID 2283601)
# Chain of Cellular tumor antigen p53 (Homo sapiens) (P04637 whole entry, looked up): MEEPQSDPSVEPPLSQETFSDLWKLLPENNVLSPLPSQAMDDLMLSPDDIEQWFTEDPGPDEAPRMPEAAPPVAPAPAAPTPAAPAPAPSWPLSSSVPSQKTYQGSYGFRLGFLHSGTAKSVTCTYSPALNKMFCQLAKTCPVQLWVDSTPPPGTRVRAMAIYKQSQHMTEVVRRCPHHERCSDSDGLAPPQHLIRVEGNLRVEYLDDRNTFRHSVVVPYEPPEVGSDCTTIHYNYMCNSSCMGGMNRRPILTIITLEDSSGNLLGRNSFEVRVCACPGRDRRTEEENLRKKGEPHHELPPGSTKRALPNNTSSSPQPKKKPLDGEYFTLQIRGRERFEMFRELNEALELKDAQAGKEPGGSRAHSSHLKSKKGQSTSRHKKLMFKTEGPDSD
# Summary of the method: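 Signal is the blue/green (460nm/530nm) ratio of cleaved versus uncleaved CCF4-AM substrate, read after 2 h substrate loading. Cells were HCT116 carrying the p53-responsive beta-lactamase reporter, dosed 16 h at 37C, 5% CO2; CellTiter-Glo measured in parallel.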
# [10] = molecular target: Cellular tumor antigen p53 (Homo sapiens) (UniProt P04637); experiment: TOX21_p53_BLA_p5_ratio: Tox21 HCT-116 p53 Agonism Beta-lactamase Assay, Ratio, Phase 5 (AID 2283599)
# Summary of the method: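 Beta-lactamase reporter ratio (blue 460 nm over green 530 nm, 405 nm excitation) after 2 h CCF4-AM loading, in HCT-116 cells exposed 16 h at 37 C to compounds pinned at 217-fold dilution. Increases relative to DMSO baseline scored.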
# [11] = system: Thyroperoxidase (TPO), gene 54314; experiment: CCTE_Simmons_AUR_rTPO: CCTE's Amplex UltraRed Assay for Thyroperoxidase (TPO) Inhibition, Simmons Lab (AID 2283662)
# Summary of the method: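 Rat thyroid microsomes (5 ug protein) were incubated with test compound (8 concentrations, 5 nM–87.5 uM final, 0.5% DMSO), 25 uM Amplex UltraRed and 300 uM H2O2 in 200 mM phosphate buffer for 30 min at 37C in the dark; fluorescence read at 544/590 nm.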
# [12] = CCTE_Simmons_CellTiterGLO_HEK293T: Viability Assessment in CCTE's Assays for Thyroperoxidase (TPO) Inhibition, Simmons Lab (AID 2283665)
# Summary of the method: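 HEK293T cells in DMEM with 1% FBS, dosed 24 h at 37C with 8 concentrations, 5 nM–87.5 uM final, 0.5% DMSO. ATP measured by CellTiter Glo luminescence; loss of signal vs DMSO, three biological replicates.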
# [13] = molecular target: Luciferin 4-monooxygenase (Photinus pyralis) (UniProt P08659); experiment: CCTE_Simmons_QuantiLum_inhib_2: CCTE's Firefly Luciferase Inhibition Assay, Simmons Lab (AID 2283767);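 also: potency for inhibitors that lower luciferase luminescence relative to DMSO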
# Chain of Luciferin 4-monooxygenase (Photinus pyralis) (P08659 whole entry, looked up): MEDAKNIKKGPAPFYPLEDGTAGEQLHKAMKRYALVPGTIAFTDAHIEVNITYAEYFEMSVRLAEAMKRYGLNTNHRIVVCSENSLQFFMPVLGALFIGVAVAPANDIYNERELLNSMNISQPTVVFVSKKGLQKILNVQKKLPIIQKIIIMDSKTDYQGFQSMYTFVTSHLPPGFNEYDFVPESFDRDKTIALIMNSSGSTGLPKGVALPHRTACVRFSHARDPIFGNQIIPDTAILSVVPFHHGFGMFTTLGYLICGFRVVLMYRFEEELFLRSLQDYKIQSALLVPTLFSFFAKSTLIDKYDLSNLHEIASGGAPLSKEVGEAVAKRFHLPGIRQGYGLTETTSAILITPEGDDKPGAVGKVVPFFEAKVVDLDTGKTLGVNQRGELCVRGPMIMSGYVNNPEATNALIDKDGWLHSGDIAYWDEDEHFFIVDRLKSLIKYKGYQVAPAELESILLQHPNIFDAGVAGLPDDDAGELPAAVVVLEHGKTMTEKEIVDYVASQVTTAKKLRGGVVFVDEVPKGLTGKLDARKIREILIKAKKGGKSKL
# Summary of the method: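 Cell-free recombinant firefly luciferase (5 ng/well) in 200mM potassium phosphate with 1 mg/ml BSA, 30 min at 37C with 8 concentrations from 5 nM to 87.5 uM [final], 0.5% DMSO. Luminescence read after D-luciferin (150uM)/dATP (147uM) reagent injection, pH 7.8; triplicates.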
# [14] = CCTE_Harrill_HTTr_Viability_MCF7: CCTE's 6-hour Cell Viability Assessment for the High-Throughput Transcriptomics (HTTr) Platform, in MCF-7 cells cultured in DMEM + 10% fetal bovine serum, Harrill Lab (AID 2284010; active = hit-call score of the fitted dose curve at least 0.9, where 1 is the maximum; inactive = score below 0.9)
# Summary of the method: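 MCF-7 cells in DMEM + 10% FBS, 384-well, exposed 6 h to an eight-point dilution series. Membrane integrity scored by high-content imaging of propidium iodide exclusion; bidirectional fit versus DMSO.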
# [15] = molecular target: Thyroid hormone receptor alpha (Rattus norvegicus) + Thyroid hormone receptor beta (Rattus norvegicus) (UniProt P18113+P63059); experiment: TOX21_TR_LUC_GH3_Agonist_Followup: Tox21 GH3 Thyroid Hormone Receptor Agonism Luciferase Follow-Up Assay (AID 2283939)
# Chain of Thyroid hormone receptor alpha (Rattus norvegicus) + Thyroid hormone receptor beta (Rattus norvegicus) (P63059 whole entry, looked up): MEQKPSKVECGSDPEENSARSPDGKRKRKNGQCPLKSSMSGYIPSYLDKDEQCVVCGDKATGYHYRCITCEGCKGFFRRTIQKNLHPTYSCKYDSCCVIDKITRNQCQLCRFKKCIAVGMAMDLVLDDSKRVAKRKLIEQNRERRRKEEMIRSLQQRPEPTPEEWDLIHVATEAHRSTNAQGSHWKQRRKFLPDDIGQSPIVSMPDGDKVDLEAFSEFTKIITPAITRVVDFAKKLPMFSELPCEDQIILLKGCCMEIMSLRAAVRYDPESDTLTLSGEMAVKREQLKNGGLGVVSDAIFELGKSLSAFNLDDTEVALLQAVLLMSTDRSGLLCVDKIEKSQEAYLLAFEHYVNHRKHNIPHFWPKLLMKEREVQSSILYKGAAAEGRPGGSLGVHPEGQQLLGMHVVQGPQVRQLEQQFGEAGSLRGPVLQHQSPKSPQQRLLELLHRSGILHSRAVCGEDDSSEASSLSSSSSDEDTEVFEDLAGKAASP
# Chain of Thyroid hormone receptor alpha (Rattus norvegicus) + Thyroid hormone receptor beta (Rattus norvegicus) (P18113 whole entry, looked up): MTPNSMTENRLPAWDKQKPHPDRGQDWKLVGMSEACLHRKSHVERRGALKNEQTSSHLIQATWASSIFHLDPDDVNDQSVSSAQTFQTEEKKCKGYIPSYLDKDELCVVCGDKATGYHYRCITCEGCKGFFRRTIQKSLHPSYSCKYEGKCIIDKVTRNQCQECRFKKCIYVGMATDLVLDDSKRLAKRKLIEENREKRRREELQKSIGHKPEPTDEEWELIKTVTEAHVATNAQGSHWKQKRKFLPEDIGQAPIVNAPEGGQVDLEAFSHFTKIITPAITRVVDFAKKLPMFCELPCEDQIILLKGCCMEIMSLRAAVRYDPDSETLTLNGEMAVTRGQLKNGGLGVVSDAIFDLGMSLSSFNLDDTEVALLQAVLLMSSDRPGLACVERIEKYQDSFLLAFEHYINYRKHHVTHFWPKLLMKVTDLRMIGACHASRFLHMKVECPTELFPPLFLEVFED
# Summary of the method: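 Rat GH3 cells (1,500/well) in serum-free assay medium, treated with 15-point series, 92 uM to 5 nM final, for 24 h at 37C. Luciferase via ONE-Glo luminescence; gain of signal fitted against DMSO, T3 positive control.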
# [16] = molecular target: THRA (gene 7067) (UniProt P10827); experiment: TOX21_TRA_COA_Agonist_Followup_ratio: Tox21 Thyroid Hormone Receptor alpha Agonism through Coactivator Recruitment Follow-Up Assay, Ratio (AID 2283948; active = hit-call score of the fitted dose curve at least 0.9, where 1 is the maximum; inactive = score below 0.9)
# Chain of THRA (gene 7067) (P10827 whole entry, looked up, the tested form may be a part): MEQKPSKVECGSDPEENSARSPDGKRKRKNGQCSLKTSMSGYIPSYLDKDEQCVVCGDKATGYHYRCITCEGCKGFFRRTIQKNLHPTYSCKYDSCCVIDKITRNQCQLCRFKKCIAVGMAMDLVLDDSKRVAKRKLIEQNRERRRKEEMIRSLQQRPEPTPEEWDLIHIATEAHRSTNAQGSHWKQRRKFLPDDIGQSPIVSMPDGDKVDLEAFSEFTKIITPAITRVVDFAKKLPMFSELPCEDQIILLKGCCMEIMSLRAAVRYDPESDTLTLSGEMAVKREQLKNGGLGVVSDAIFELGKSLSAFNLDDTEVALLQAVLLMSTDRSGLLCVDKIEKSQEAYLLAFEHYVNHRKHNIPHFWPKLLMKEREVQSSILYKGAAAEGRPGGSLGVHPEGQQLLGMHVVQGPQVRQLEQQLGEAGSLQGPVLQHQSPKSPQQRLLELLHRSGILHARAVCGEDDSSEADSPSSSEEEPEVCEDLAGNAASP
# Summary of the method: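 Cell-free TR-FRET: GST-tagged TRα LBD (2.5 nM) with 0.10% BSA and compound, then fluorescein-SRC-2 peptide (200 nM) and Tb-anti-GST antibody (2 nM). Readout 520:495 nm ratio (ex 340 nm), normalized to DMSO (0%) and T3 (100%).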
# [17] = molecular target: THRB (gene 7068) (UniProt P10828); experiment: TOX21_TRB_BLA_Agonist_Followup_ratio: Tox21 Thyroid Hormone Receptor beta Agonism Beta-lactamase (BLA) Follow-Up Assay, Ratio (AID 2283954)
# Chain of THRB (gene 7068) (P10828 whole entry, looked up, the tested form may be a part): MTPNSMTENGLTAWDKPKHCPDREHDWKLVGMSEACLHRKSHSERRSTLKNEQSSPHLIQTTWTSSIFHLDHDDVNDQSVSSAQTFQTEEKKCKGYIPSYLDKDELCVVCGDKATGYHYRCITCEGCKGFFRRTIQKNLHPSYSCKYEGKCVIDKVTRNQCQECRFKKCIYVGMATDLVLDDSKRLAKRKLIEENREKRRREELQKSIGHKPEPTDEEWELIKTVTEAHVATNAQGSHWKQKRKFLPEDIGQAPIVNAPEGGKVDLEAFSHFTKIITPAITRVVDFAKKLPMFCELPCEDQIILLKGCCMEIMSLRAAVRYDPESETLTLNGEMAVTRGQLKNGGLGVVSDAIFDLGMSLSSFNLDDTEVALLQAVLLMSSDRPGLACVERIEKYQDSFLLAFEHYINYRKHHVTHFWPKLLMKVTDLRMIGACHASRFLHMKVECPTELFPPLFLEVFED
# Summary of the method: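 Human TRβ LBD–GAL4 DBD fusion in GeneBLAzer UAS-bla HEK293T cells; 11 concentrations in triplicate, 18 h at 37°C/5% CO2, T3 as agonist control. CCF4-AM substrate 2 h at room temperature; 460:530 nm ratio fitted for gain of signal versus DMSO.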
# [18] = TOX21_TRB_BLA_Agonist_Followup_viability: Viability Assessment in the Tox21 Thyroid Hormone Receptor beta Agonism Beta-lactamase (BLA) Follow-Up Assay (AID 2283956)
# Summary of the method: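 TRb-bla HEK293T cells (GAL4-DBD/human TRb LBD) in 2% charcoal-stripped FBS medium were exposed 18 h at 37C to 11 concentrations in triplicate. CellTiter-Glo ATP luminescence was read after 30 min at room temperature, with bidirectional fitting against DMSO.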
# [19] = molecular target: THRB (gene 7068) (UniProt P10828); experiment: TOX21_TRB_COA_Agonist_Followup_ratio: Tox21 Thyroid Hormone Receptor beta Agonism through Coactivator Recruitment Follow-Up Assay, Ratio (AID 2283963; active = hit-call score of the fitted dose curve at least 0.9, where 1 is the maximum; inactive = score below 0.9)
# Summary of the method: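 Signal is the 520/495 nm emission ratio (excitation 340 nm), scaled between DMSO-only wells as 0% and T3 wells as 100%. It reflects fluorescein-labeled SRC-2 peptide recruitment to GST-TRβ ligand-binding domain detected via terbium anti-GST antibody.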
# [20] = molecular target: Retinoic acid receptor RXR-alpha (Homo sapiens) (UniProt P19793); experiment: TOX21_TR_RXR_BLA_Agonist_Followup_ratio: Tox21 Thyroid Hormone Receptor beta Retinoid X Receptor alpha (RXRa) Agonism Beta-lactamase (BLA) Follow-Up Assay, Ratio (AID 2283968)
# Summary of the method: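 RXRa-UAS-bla HEK293T cells, 5 h attachment at 37C/5% CO2, then 11 concentrations in triplicate for 16 h; 9-cis retinoic acid positive control. FRET-B/GCCF4-AM substrate 2 h at room temperature; 460:530 nm ratio, fitted for gain versus DMSO.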
# [21] = TOX21_TR_RXR_BLA_Agonist_Followup_viability: Viability Assessment in the Tox21 Thyroid Hormone Receptor beta Retinoid X Receptor alpha (RXRa) Agonism Beta-lactamase (BLA) Follow-Up Assay (AID 2283970)
# Summary of the method: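 RXRa-UAS-bla HEK293T cells, 2,500/well in phenol red-free DMEM with 2% charcoal-stripped FBS, dosed for 16 h at 37C. Viability measured by CellTiter-Glo ATP luminescence; fitted bidirectionally against DMSO baseline, loss of signal indicating cytotoxicity.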
# [22] = molecular target: human Androgen Receptor (AR), AR (gene 367) (UniProt P10275); experiment: ATG_hAR_XSP1: Attagene TRANS-FACTORIAL Multi-Species (XSP1) HepG2 Assay for human Androgen Receptor (AR) (AID 2283785)
# Chain of human Androgen Receptor (AR), AR (gene 367) (P10275 whole entry, looked up): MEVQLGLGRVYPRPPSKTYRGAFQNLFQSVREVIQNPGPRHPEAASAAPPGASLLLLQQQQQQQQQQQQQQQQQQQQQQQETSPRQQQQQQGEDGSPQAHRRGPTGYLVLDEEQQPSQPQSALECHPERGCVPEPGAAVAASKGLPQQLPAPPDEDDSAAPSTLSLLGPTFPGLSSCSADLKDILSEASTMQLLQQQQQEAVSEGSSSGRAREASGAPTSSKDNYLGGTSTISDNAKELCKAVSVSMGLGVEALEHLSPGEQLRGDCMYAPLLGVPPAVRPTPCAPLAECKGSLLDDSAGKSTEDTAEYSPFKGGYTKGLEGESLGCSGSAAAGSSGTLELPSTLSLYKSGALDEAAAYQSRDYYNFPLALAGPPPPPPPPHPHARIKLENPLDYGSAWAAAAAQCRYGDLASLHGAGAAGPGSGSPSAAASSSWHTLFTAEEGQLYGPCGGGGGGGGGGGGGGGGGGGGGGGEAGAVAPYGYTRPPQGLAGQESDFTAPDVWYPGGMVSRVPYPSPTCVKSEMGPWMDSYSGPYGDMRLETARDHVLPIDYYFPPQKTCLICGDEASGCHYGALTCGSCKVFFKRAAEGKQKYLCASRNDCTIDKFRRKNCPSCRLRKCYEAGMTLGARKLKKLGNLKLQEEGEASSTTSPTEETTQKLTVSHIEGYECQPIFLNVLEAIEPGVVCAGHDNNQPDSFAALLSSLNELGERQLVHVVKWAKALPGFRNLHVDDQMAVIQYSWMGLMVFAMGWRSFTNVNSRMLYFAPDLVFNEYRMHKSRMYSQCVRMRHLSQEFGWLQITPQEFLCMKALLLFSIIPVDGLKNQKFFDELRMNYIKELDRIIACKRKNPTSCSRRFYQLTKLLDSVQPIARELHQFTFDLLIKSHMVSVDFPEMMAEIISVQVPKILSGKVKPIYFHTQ
# [23] = ACEA_ER_AUC_viability: ACEA Biosciences xCELLigence Real-Time Cell Analysis on Estrogen Receptor Agonism for Viability (AID 2283782);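 also: continuous compound exposure with impedance area under curve over 80 h; hit means loss of impedance signal meaning reduced cell growth or viability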
# Summary of the method: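 T-47D; phenol red-free RPMI1640 + 10% CS-FBS; 8 conc., 1:4 serial, max 100 uM final, ≤0.5% DMSO; n = 2; continuous exposure; impedance monitored to 80 h post-dose; AUC vs DMSO.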
smiles,measurement,setting,value
O=C(CBr)Nc1ccc(Cl)cc1C(=O)c1ccccc1F,outcome,[1],inactive
same,outcome,[2],inactive
same,outcome,[3],inactive
same,outcome,[4],inactive
same,outcome,[5],inactive
same,outcome,[6],inactive
CCCCCCCCCCCCN,outcome,[7],inactive
O=c1[nH]c2ccccc2n1CCCN1CCC(n2c(=O)[nH]c3cc(Cl)ccc32)CC1,outcome,[8],inactive
C[C@]12CC[C@H]3[C@@H](CCC4=CC(=O)CC[C@@]43C)[C@@H]1CC[C@@H]2O,outcome,[9],inactive
c1ccc(B(c2ccccc2)c2ccccc2)cc1,outcome,[7],inactive
CN(CCO)CCO,outcome,[8],inactive
same,outcome,[9],inactive
Oc1ccc2cc(SSc3ccc4cc(O)ccc4c3)ccc2c1,outcome,[7],inactive
CC1CCCC1,outcome,[10],inactive
same,outcome,[9],inactive
CCN(Cc1ccc(Cl)nc1)/C(=C/[N+](=O)[O-])NC,outcome,[10],inactive
same,outcome,[9],inactive
Cc1ccc2cc3c(ccc4ccccc43)c3c2c1CC3,outcome,[11],inactive
same,outcome,[12],inactive
same,AC50,[13],0.263 µM (active)
same,outcome,[14],inactive
O=C(O)CCCCCCNC1c2ccccc2CCc2ccccc21,outcome,[9],inactive
same,outcome,[15],inactive
same,AC50,[16],23.8 µM (active)
same,outcome,[17],inactive
same,outcome,[18],inactive
same,AC50,[19],13.2 µM (active)
same,outcome,[20],inactive
same,outcome,[21],inactive
NC(=O)c1cc([N+](=O)[O-])cc([N+](=O)[O-])c1,outcome,[8],inactive
CC1(C)C(C=C(Cl)Cl)C1C(=O)OCc1cccc(Oc2ccccc2)c1 (stereo unspecified),outcome,[22],inactive
Nc1ccc(Cl)cc1C(=O)c1ccccc1F,outcome,[1],inactive
same,AC50,[2],17.3 µM (active)
same,outcome,[3],inactive
same,outcome,[4],inactive
same,outcome,[5],inactive
same,outcome,[6],inactive
O=C1Nc2ccc(Cl)cc2C(c2ccccc2Cl)=NC1O (stereo unspecified),outcome,[8],inactive
same,outcome,[9],inactive
C[C@]12CC[C@H]3[C@@H](CCC4=CC(=O)CC[C@@H]43)[C@@H]1CC[C@@H]2OC(=O)CCc1ccco1,AC50,[1],2.16 µM (active)
same,outcome,[2],inactive
same,outcome,[3],inactive
same,AC50,[4],0.0275 µM (active)
CCCN(CCC)c1c([N+](=O)[O-])cc(S(C)(=O)=O)cc1[N+](=O)[O-],AC50,[23],50 µM (active)
C(=C(c1ccccc1)c1ccccc1)c1ccccc1,outcome,[7],inactive
CCN(CC)CCc1c[nH]c2ccccc12,outcome,[9],inactive

# Reference: PubChem BioAssay (EPA / NIEHS)
